Results reported in the supplement of paper PMC10127200.
Structures can show the parent of a compound that is named as a salt.

Assays:
Assay in all cases: Euclidean distance of Cell Painting phenotypic profile (signed KS, 77 features) to DMSO centroid (dimensionless distance); higher = stronger phenotypic change vs DMSO (phenoactivity)
Details in all cases: 48 h; 5 or 10 uM (library dependent)
786-O = system: 786-O
Procedure, shortened: (§1)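 Phenoactivity is computed as Euclidean distance to the median vehicle profile. The profiles, drawn from 77 Harmony features scored as signed Kolmogorov-Smirnov statistics versus same-plate vehicle wells, were corrected for plate position, correlation-weighted and replicate-averaged at the top dose. Stained cells were imaged confocally at 20X (9 fields/well) after 48 h with library compounds at 10 or 5 uM, 0.1% DMSO final, in five cancer lines and a healthy fibroblast line.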

A549 = system: A549
Procedure, shortened: as §1

DU145 = system: DU145
Procedure, shortened: as §1

FB = system: FB
Procedure, shortened: as §1

HEPG2 = system: HEPG2
Procedure, shortened: as §1

OVCAR4 = system: OVCAR4
Procedure, shortened: as §1

| Structure (SMILES) | Euclidean distance (786-O) | Euclidean distance (A549) | Euclidean distance (DU145) | Euclidean distance (FB) | Euclidean distance (HEPG2) | Euclidean distance (OVCAR4) |
| --- | --- | --- | --- | --- | --- | --- |
| C[C@]12N[C@H](Cc3ccccc31)c1ccccc12 [MK-801 (Dizocilpine)] | 0.525 | 0.829 | 1.2 | 0.635 | 1.41 | 1.23 |
| C[C@]12CCC(=O)C[C@@H]1CC[C@@H]1[C@@H]2CC[C@]2(C)[C@@H](O)CC[C@@H]12 [Dihydrotestosterone(DHT)] | 1.54 | 0.944 | 0.925 | 0.775 | 0.429 | 0.677 |
| O=C(Oc1ccc([N+](=O)[O-])cc1)N1CCC(C(O)(c2ccc3c(c2)OCO3)c2ccc3c(c2)OCO3)CC1 | 1.24 | 1.34 | 1.4 | 1.86 | 1.15 | 1.12 |
| N[C@@H]1C[C@H]1c1ccccc1 [Tranylcypromine (2-PCPA) HCl] | 1.2 | 1.52 | 1.36 | 2.02 | 1.47 | 1.76 |
| CN1[C@@H]2CC[C@H]1C[C@@H](OC(=O)C(CO)c1ccccc1)C2 (stereo partly drawn) [Atropine sulfate] | 0.994 | 0.9 | 0.824 | 0.898 | 0.473 | 1.38 |
| C#C[C@]1(O)C=C[C@H]2[C@@H]3CCC4=CC(=O)CC[C@@H]4[C@H]3CC[C@@]21CC [Gestodene] | 1.29 | 0.869 | 2.08 | 1.08 | 2.49 | 1.33 |
| Cc1cc(SCc2sc(-c3ccc(C(F)(F)F)c(F)c3)nc2C)ccc1OCC(=O)O | 0.634 | 1.17 | 0.823 | 1.08 | 2.24 | 0.807 |
| C#C[C@]1(O)CC[C@H]2[C@@H]3CCC4=CC(=O)CC[C@]4(C)[C@H]3CC[C@@]21C [Ethisterone] | 1.07 | 0.836 | 1.58 | 0.721 | 0.747 | 1.06 |
| Cc1ccccc1-n1c(CF)nc2ccc(N)cc2c1=O [Afloqualone] | 0.926 | 0.643 | 0.714 | 1.21 | 0.422 | 0.949 |
| CN1[C@@H]2CC(O)C[C@H]1[C@@H]1O[C@@H]12 (stereo partly drawn) [Scopine HCl] | 0.344 | 0.885 | 0.479 | 0.66 | 0.893 | 0.714 |
| COc1ccc(C=O)cc1 [p-Anisaldehyde] | 1.24 | 0.754 | 0.627 | 0.751 | 0.785 | 1.16 |
| C[C@@]12N[C@@H](Cc3ccccc31)c1ccccc12 [(-)-MK 801 Maleate] | 1 | 1.63 | 1.84 | 3.8 | 1.69 | 4.43 |
| O=c1c2ccccc2[se]n1-c1ccccc1 [Ebselen] | 1.37 | 1.48 | 1.01 | 1.16 | 0.769 | 1.42 |
| Cc1cccc(C(C)c2c[nH]cn2)c1C (stereo not drawn) [Medetomidine HCl] | 0.819 | 0.591 | 0.87 | 0.682 | 0.602 | 1.07 |
| CC(NC(C)(C)C)C(=O)c1cccc(Cl)c1 (stereo not drawn) [Amfebutamone HCl] | 1.4 | 1.06 | 0.536 | 1.05 | 0.846 | 1.45 |
| CN1[C@@H]2CC[C@H]1C[C@@H](OC(=O)C(CO)c1ccccc1)C2 (stereo partly drawn) [Atropine sulfate monohydrate] | 0.718 | 0.691 | 0.677 | 0.688 | 0.719 | 1.53 |
| O=c1ccc2ccc3occc3c2o1 [Isopsoralen] | 1.25 | 0.993 | 0.786 | 1.02 | 0.495 | 1.1 |
| CNCC(=O)c1ccc(O)c(O)c1 [Adrenalone HCl] | 1.06 | 0.418 | 1.18 | 1.16 | 0.892 | 0.981 |
| CN1[C@@H]2CC[C@H]1C[C@@H](OC(=O)[C@H](CO)c1ccccc1)C2 [Hyoscyamine] | 0.984 | 0.92 | 0.681 | 0.505 | 0.646 | 1.31 |
| CCNC1(c2cccs2)CCCCC1=O (stereo not drawn) [Tiletamine Hydrochloride] | 1.22 | 1.39 | 1.26 | 1.39 | 0.678 | 1.75 |
| CCCN1CCO[C@@H]2c3cc(O)ccc3OC[C@H]21 | 0.455 | 0.629 | 0.762 | 0.945 | 0.824 | 0.818 |
| CCOc1ccccc1-n1c(C(C)N2CCN(C(=O)COc3ccc(Cl)cc3)CC2)nc2ccccc2c1=O (stereo not drawn) [Erastin] | 3.85 | 1.31 | 1.34 | 3.12 | 1.68 | 2.13 |

| Structure (SMILES) | Euclidean distance (786-O) | Euclidean distance (A549) | Euclidean distance (DU145) | Euclidean distance (FB) | Euclidean distance (HEPG2) | Euclidean distance (OVCAR4) |
| --- | --- | --- | --- | --- | --- | --- |
| Cn1c(CCCC(=O)O)nc2cc(N(CCCl)CCCl)ccc21 [Bendamustine] | 0.99 | 0.793 | 0.645 | 0.717 | 0.64 | 0.732 |
| CN1[C@@H]2C[C@@H](OC(=O)[C@H](CO)c3ccccc3)C[C@H]1[C@@H]1O[C@@H]12 [Scopolamine HBr trihydrate] | 1.03 | 1.25 | 1.17 | 1.06 | 0.452 | 0.796 |
| CN(C)NC(=O)CCC(=O)O [Daminozide] | 0.626 | 0.507 | 0.706 | 0.873 | 0.742 | 1.16 |
| Cc1cc(C(C#N)c2ccc(Cl)cc2)c(Cl)cc1NC(=O)c1cc(I)cc(I)c1O (stereo not drawn) [Closantel] | 1.21 | 0.707 | 0.758 | 0.654 | 0.749 | 0.648 |
| CC[C@@H](C(N)=O)N1CCCC1=O [Levetiracetam] | 1.07 | 1.76 | 0.591 | 1.12 | 0.604 | 1.81 |
| S=C=NCc1ccccc1 [Benzyl isothiocyanate] | 4.42 | 2.5 | 3.41 | 2.02 | 3.28 | 1.82 |
| COc1ccc(C(=O)O)cc1OC [Veratric acid] | 0.978 | 0.85 | 1.2 | 0.896 | 1.05 | 0.931 |
| Cc1cc2c(C(C)C)c(O)c(O)c(C=O)c2c(O)c1-c1c(C)cc2c(C(C)C)c(O)c(O)c(C=O)c2c1O [Gossypol] | 2.34 | 2.66 | 0.576 | 1.05 | 0.654 | 1.74 |
| O=c1ccc2cc(O[C@@H]3O[C@H](CO)[C@@H](O)[C@H](O)[C@H]3O)c(O)cc2o1 [Esculin] | 0.808 | 0.729 | 0.922 | 0.993 | 0.624 | 1.29 |
| O=c1[nH]c2ccc(Cl)cc2c(N[C@@H]2CN3CCC2CC3)c1-c1nc2ccccc2[nH]1 | 4.06 | 4.17 | 3.75 | 3.55 | 3.51 | 4.86 |
| CNC1CC(N)C(O)C(OC2OC(CO)C(O)C3OC4(OC(C(N)CO)C(O)C(O)C4O)OC23)C1O (stereo not drawn) [Hygromycin B] | 1.63 | 1.19 | 1.02 | 2.53 | 1.3 | 1.24 |
| CC[C@@H](CO)NC(=O)[C@@H]1C=C2c3cccc4c3c(cn4C)C[C@H]2N(C)C1 [Methysergide Maleate] | 0.845 | 0.577 | 0.772 | 0.909 | 0.822 | 1.34 |
| N#Cc1nn(-c2c(Cl)cc(C(F)(F)F)cc2Cl)c(N)c1[S+]([O-])C(F)(F)F (stereo not drawn) [Fipronil] | 0.855 | 1.11 | 0.897 | 1.05 | 0.591 | 0.894 |
| Cc1ccccc1-n1c(Cn2ncc3c(N)ncnc32)nc2cccc(C)c2c1=O | 0.868 | 0.946 | 1.12 | 0.901 | 2.23 | 1.03 |
| NC(=O)CN1CC(O)CC1=O (stereo not drawn) [Oxiracetam] | 1.07 | 0.677 | 0.989 | 1.39 | 0.778 | 0.764 |
| CC[C@H]1CN2CC[C@H]1C[C@@H]2[C@@H](O)c1ccnc2ccc(OC)cc12 [Hydroquinidine] | 0.75 | 0.791 | 0.64 | 1.18 | 0.881 | 1.23 |
| CNC(C)Cc1ccccc1OC (stereo not drawn) [Methoxyphenamine Hydrochloride] | 0.913 | 1.83 | 0.725 | 1.38 | 0.34 | 2.5 |
| C[C@H]1CCC/C=C/[C@@H]2C[C@H](O)C[C@H]2[C@H](O)/C=C/C(=O)O1 [Brefeldin A] | 3.77 | 3.61 | 4.53 | 4.79 | 4.54 | 3.85 |
| C[N+]1(C)[C@@H]2C[C@@H](OC(=O)[C@H](CO)c3ccccc3)C[C@H]1[C@@H]1O[C@@H]12 [Methscopolamine] | 0.909 | 0.693 | 0.721 | 0.773 | 0.666 | 1.04 |
| Cc1cc(C2=NOC(c3cc(Cl)cc(Cl)c3)(C(F)(F)F)C2)ccc1C(=O)NCC(=O)NCC(F)(F)F (stereo not drawn) [Fluralaner] | 1.38 | 1.29 | 1.17 | 1.44 | 0.786 | 1.36 |
| C=C(C)[C@H]1Cc2c(ccc3c2O[C@@H]2COc4cc(OC)c(OC)cc4[C@@H]2C3=O)O1 [Rotenone (Barbasco)] | 2.48 | 2.97 | 3.54 | 2.77 | 2.94 | 2.89 |
